TDP1 cell noCPT = qHTS for Inhibitors of human tyrosyl-DNA phosphodiesterase 1 (TDP1): qHTS in cells in absence of CPT; actives 15% (n = 420,000); DT40 Tdp1-/- hTDP1 cells, no CPT, ATP luminescence, 48 h; AID 686978, 2013; Potency, µM (titrated, usually from 46.2 µM), hits mostly inhibitors; further: nearly all actives have a fitted effect of over 55% in size
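Luminescent ATP content (CellTiter-Glo) served as the growth readout. Knockout chicken DT40 cells expressing human TDP1 were exposed to compounds without camptothecin for a minimum 48 hr at 37 °C.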
DT40 TDP1 CPT = DT40-hTDP1 cell growth loss with CPT | chicken DT40 Tdp1-/-;hTDP1 cells + 20 nM CPT, ATP luminescence, 48 h | Potency, µM (series often up to 46.2 µM), usual class: inhibitors | actives 12% (n = 420,000); further: nearly all actives have a fitted effect of over 55% in size
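Chicken DT40 Tdp1-/- cells complemented with human TDP1, 400 cells/well, exposed to compounds plus 20 nM camptothecin for at least 48 h at 37 C; viability read as ATP content by CellTiter-Glo luminescence.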
TDP1 inh = inhibitors of human tyrosyl-DNA phosphodiesterase TDP1; recombinant TDP1, AlphaScreen DNA substrate cleavage; Potency, µM (doses to about 130 µM), most hits filed as inhibitors; actives 0.28% (n = 350,000); further: nearly all actives have a fitted effect of over 40% in size
Target sequence (Q9NUW8 whole entry, looked up): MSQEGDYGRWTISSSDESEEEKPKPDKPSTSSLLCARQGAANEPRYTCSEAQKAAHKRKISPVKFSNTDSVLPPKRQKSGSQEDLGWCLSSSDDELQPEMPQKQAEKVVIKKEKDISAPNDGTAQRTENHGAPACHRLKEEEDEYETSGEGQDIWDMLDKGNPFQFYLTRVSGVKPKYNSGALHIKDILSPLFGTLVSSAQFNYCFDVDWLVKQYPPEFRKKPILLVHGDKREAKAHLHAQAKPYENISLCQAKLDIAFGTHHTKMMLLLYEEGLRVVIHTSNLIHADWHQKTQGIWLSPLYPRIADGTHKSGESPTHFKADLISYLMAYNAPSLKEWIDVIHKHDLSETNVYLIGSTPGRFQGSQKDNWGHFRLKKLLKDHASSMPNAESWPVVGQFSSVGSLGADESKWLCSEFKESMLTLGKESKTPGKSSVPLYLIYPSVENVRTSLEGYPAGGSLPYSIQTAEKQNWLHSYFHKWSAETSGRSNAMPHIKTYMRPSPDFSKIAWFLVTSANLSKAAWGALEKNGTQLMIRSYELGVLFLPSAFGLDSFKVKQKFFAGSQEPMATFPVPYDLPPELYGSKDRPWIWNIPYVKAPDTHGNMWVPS
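Recombinant E. coli-expressed Tdp1 (1 nM) preincubated with compound 15 min at RT, then 5'-biotin/3'-phosphotyrosine-FITC DNA substrate (15 nM) added for 5 min. AlphaScreen beads (10 ug/ml) added, 10 min RT; tyrosine-FITC cleavage read as signal loss.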
ClpP mod = qHTS Assay for Activators of ClpP; purified B. subtilis ClpP, FRET peptide cleavage, 20 min; ATP-dependent Clp protease proteolytic subunit (Bacillus subtilis (strain 168)), P80244; AID 651965, 2013; Potency, µM (top dose mostly 57.5 µM); actives 1.9% (n = 340,000); active means well fitted falling curve with a large enough effect; inconclusive means small, poorly fitted or top-dose-only effect; inactive means no such curve, though single readings can be large or run the other way; further: the source files actives as falling curves though it sought activators and does not explain the sign; nearly all actives have a fitted effect of over 65% in size
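Purified B. subtilis ClpP, 10 microg/mL final in Tris/HCl pH8 with KCl, BSA, glycerol and Tween-20, cleaved an Abz/nitrotyrosine-quenched decapeptide. Fluorescence (ex 320, em 430) was read at 0 and 20 min at room temperature. Delta was normalized to 5.8 microM ADEP and DMSO/no-enzyme controls.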
Of the large screens only hits and unclear results are named; the others gave an inactive call. Rows were chosen to be rich in hits. Some 17% of all compounds tested hit in one or more screens of this group. Unless noted, the call rests on the fitted dose curve; in most records, active means well fitted curve in the direction sought with a large enough effect; inconclusive means small, poorly fitted or top-dose-only effect, or another doubt; inactive means no such curve, though single readings can be large; an effect the other way counts as inactive or inconclusive.

Cc1c(C(=O)N(C)C(C)c2ccccn2)oc2c(F)cccc12 (stereo unspecified)	none
COc1ccc(C2CC(=O)c3c([nH]c(C(=O)OC4CCCC4)c3C)C2)cc1OC (stereo unspecified)	none
O=C(OCCN1CCCC1)C1(c2ccccc2)CCCC1	none
CCOC(=O)c1c(NC(=O)CSc2cn(CCNC(=O)c3ccc(OC)c(OC)c3)c3ccccc23)sc2c1CCCC2	TDP1 cell noCPT 2.9µM, DT40 TDP1 CPT 7.3µM
O=C(COc1ccccc1Cl)N(Cc1ccco1)C1CCS(=O)(=O)C1 (stereo unspecified)	none
O=[N+]([O-])c1cc2ccccc2c(O)c1O	TDP1 cell noCPT inconclusive, DT40 TDP1 CPT 23.1µM (no result: TDP1 inh)
Cn1nc(C(C)(C)C)cc1C(=O)N1CCCC(c2cc(C(=O)Nc3ccccc3Cl)no2)C1 (stereo unspecified)	TDP1 cell noCPT 23µM, DT40 TDP1 CPT inconclusive (no result: TDP1 inh)
COC(=O)c1cc(=O)n(CCc2ccccc2)c(=Nc2ccc(F)cc2)s1	TDP1 cell noCPT inconclusive, DT40 TDP1 CPT inconclusive
C=C(Br)Cn1c(CC(C)C)nc2ccccc21	TDP1 cell noCPT 9.2µM, DT40 TDP1 CPT 12µM
COc1ccccc1C1CCCN1Cc1nc(-c2ccc(C)s2)oc1C (stereo unspecified)	TDP1 cell noCPT inconclusive, DT40 TDP1 CPT 18µM (no result: ClpP mod)
O=S(=O)(c1ccc(OC(F)(F)F)cc1)N1CCC(c2nc3ccccc3s2)CC1	none
C[N+](C)(C)CC(O)CC(=O)[O-] (stereo unspecified)	none (no result: TDP1 inh, ClpP mod)
CC(C)N(C)Cc1nnnn1CC(=O)N(C)Cc1ccc(F)cc1	none
CCOc1ccc(NC(=O)c2cccc(-n3cccc3)c2)cc1S(=O)(=O)N1CCOCC1	TDP1 inh 0.79µM (no result: TDP1 cell noCPT, DT40 TDP1 CPT, ClpP mod)
CCCCN1C(=O)C(=O)c2cc(Cl)ccc21	TDP1 cell noCPT 0.82µM, DT40 TDP1 CPT 1µM
O=C(NCC1Cc2cc(-c3cnc4ccccc4c3)cc(F)c2O1)c1cnsn1 (stereo unspecified)	DT40 TDP1 CPT inconclusive (no result: TDP1 inh, ClpP mod)
COC(=O)C1=C(C)NC(=O)/C1=C\c1cc(C)n(-c2ccc(F)cc2)c1C	none (no result: ClpP mod)
C[C@H]1CN([C@@H](C)CO)S(=O)(=O)c2ccc(C#CC3CC3)cc2O[C@H]1CN(C)C(=O)c1cccnc1	none (no result: TDP1 inh)
CO[C@H]1C[C@@H]2CC[C@@H](C)[C@@](O)(O2)C(=O)C(=O)N2CCCC[C@H]2C(=O)O[C@H]([C@H](C)C[C@@H]2CC[C@@H](O)[C@H](OC)C2)CC(=O)[C@H](C)/C=C(/C)[C@@H](O)[C@@H](OC)C(=O)[C@H](C)C[C@H](C)C=C/C=C\C=C/1C	TDP1 cell noCPT inconclusive, DT40 TDP1 CPT 4µM
CCN(CC(=O)Nc1cccc(OC)c1)c1ncnc2sc(C)c(C)c12	TDP1 cell noCPT 20.6µM, DT40 TDP1 CPT 20.6µM
Cc1ccc(-n2c(C)cc(C(=O)CSc3nncs3)c2C)cc1	TDP1 cell noCPT 21µM, DT40 TDP1 CPT 10µM
COc1ccccc1-n1c(=O)n(C)c2c(C(N)=O)nc(-c3cccc(OC)c3OC)nc21	none (no result: TDP1 cell noCPT, DT40 TDP1 CPT)
COc1ccc(C)c2sc(N(Cc3cccnc3)C(=O)C3CCCCC3)nc12	TDP1 cell noCPT 15µM, DT40 TDP1 CPT 18µM
Cc1cc(C)nc(NN=C(c2ccccc2)c2ccccc2)n1	TDP1 cell noCPT 10µM, DT40 TDP1 CPT 16µM
COc1cc(C(=O)OC(C)CN2CCCCC2)cc(OC)c1OC (stereo unspecified)	none
CC(C)(C)NC(=S)N1CCC(C(=O)c2ccc(F)cc2)CC1	none (no result: TDP1 inh)
CC(C)NC(=O)C(=O)NCCCN1CCOCC1	none (no result: ClpP mod)
